Results reported in PubChem BioAssay (EPA / NIEHS).
Results filed as inconclusive are left out. A structure can be active in one record and inactive in another. The source made the active and inactive calls. The calls were made as follows: active = hit-call score of the fitted dose curve at least 0.9, where 1 is the maximum; inconclusive = response in the unintended direction; inactive = score below 0.9. Peptide text beside a SMILES is read from it.

Legend:
[1] = target: rat Thyrotropin Releasing Hormone Receptor (TRH), Trhr (gene 25570) (UniProt Q01717); assay: NVS_GPCR_rTRH: NovaScreen (NVS) G Protein-Coupled Receptor Assay for rat Thyrotropin Releasing Hormone Receptor (TRH) (AID 2283329);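 also: hit means lower bound tracer signal versus DMSO baseline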
Chain of rat Thyrotropin Releasing Hormone Receptor (TRH), Trhr (gene 25570) (Q01717 whole entry, looked up): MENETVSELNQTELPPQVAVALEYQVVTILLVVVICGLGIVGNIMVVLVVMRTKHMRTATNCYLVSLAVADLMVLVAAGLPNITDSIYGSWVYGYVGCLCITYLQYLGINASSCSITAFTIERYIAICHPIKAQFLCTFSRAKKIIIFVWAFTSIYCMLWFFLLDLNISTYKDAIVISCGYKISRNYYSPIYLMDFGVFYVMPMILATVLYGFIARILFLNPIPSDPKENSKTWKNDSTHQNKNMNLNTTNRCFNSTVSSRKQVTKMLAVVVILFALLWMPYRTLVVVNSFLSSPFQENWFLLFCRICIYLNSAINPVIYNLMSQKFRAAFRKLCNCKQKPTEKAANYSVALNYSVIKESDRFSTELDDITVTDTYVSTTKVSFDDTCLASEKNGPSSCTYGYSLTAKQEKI
How it was run: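 Test compounds are screened at 25 uM in duplicate against radioligand binding in rat forebrain membranes, with active pairs followed up over a concentration range. Detection uses filter-based radiodetection after a 4 h exposure.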

[2] = target: Estrogen receptor (Homo sapiens) (UniProt P03372); assay: OT_ER_ERaERa_1440: Odyssey Thera (OT) 24-hour HEK293T Protein-Complementation Assay for Estrogen Receptor-alpha/-alpha Homodimer (AID 2283349);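 also: hits raise fluorescence above DMSO for agonists and antagonists alike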
Chain of Estrogen receptor (Homo sapiens) (P03372 whole entry, looked up, the tested form may be a part): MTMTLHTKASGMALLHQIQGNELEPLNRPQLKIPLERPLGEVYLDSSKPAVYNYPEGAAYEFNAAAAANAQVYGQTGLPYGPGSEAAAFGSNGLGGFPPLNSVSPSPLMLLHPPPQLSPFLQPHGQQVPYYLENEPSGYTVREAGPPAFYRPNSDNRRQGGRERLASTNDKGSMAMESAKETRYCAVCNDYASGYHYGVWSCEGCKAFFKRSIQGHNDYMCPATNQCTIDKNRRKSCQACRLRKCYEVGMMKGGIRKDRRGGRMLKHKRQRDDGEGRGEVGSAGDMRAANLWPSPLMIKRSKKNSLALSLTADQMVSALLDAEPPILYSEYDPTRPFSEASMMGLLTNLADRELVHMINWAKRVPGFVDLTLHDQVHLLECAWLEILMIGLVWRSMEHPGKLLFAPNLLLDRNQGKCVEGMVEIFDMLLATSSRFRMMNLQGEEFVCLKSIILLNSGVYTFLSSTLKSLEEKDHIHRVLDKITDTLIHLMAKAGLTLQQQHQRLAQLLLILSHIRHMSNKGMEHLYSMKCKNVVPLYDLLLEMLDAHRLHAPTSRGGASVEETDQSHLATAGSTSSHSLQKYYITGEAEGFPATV
How it was run: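 Stably transfected HEK293T; ERα LBD homodimer PCA. 24 h dosing, fluorescence intensity read, gain-of-signal vs DMSO.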

[3] = NVS_IC_rCaBTZCHL: NovaScreen (NVS) Ion Channel Assay for Calcium Channel, Type L, Benzothiazepine Site (CaBTZCHL) (AID 2283337)
How it was run: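 Test chemicals were added to rat cortical membranes and incubated 1.5 h with a tritiated or iodinated radioligand for the benzothiazepine site. Bound ligand was separated by filtration and counted. Actives from the 25 uM duplicate screen were retested in concentration series.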

[4] = target: rat Peripheral-type Benzodiazepine Receptor (PBR), Tspo (gene 24230) (UniProt P16257); assay: NVS_MP_rPBR: NovaScreen (NVS) Membrane Protein Assay for rat Peripheral-type Benzodiazepine Receptor (PBR) (AID 2283335)
Chain of rat Peripheral-type Benzodiazepine Receptor (PBR), Tspo (gene 24230) (P16257 whole entry, looked up): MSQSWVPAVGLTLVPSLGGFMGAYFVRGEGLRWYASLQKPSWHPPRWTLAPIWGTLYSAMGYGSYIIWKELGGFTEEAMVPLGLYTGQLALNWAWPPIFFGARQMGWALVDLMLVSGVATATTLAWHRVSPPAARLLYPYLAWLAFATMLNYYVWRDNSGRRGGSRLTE
How it was run: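 Competitive displacement of specific radioligand from rat kidney membrane PBR, read by filtration and scintillation after 1 h. Compounds first tested at 25 uM in duplicate, then in concentration series; signal loss relative to DMSO.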

[5] = target: chimpanzee Androgen Receptor (AR), AR (gene 747460) (UniProt O97775); assay: NVS_NR_cAR: NovaScreen (NVS) Nuclear Receptor Binding Assay for chimpanzee Androgen Receptor (AR) (AID 2283346);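 also: radioligand displacement from AR measured by scintillation counting in a cell-free assay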
Chain of chimpanzee Androgen Receptor (AR), AR (gene 747460) (O97775 whole entry, looked up): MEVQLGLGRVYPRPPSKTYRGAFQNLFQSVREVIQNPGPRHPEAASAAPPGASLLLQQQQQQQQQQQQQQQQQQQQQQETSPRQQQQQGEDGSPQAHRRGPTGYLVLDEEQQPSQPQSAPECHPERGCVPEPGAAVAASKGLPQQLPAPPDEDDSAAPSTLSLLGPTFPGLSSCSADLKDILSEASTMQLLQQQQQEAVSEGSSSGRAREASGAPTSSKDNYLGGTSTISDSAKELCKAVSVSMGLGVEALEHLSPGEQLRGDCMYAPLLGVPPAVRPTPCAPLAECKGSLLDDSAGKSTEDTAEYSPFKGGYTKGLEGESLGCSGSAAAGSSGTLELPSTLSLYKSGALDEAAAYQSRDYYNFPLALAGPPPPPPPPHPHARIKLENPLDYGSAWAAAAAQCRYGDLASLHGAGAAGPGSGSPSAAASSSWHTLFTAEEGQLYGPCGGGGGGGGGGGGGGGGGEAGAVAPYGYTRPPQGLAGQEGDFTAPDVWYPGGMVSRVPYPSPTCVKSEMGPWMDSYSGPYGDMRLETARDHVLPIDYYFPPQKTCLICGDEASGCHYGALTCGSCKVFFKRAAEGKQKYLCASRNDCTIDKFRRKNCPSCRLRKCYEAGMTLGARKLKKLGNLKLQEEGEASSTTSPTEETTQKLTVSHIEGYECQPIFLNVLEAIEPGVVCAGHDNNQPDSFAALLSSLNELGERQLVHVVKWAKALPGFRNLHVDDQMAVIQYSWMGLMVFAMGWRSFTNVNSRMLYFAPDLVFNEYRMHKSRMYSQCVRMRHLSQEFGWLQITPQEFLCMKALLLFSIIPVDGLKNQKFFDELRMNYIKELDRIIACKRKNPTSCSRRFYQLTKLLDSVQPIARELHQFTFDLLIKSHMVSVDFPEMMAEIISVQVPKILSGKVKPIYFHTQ
How it was run: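 Cell-free radioligand displacement using receptor protein extracted from Sf9/Sf21 cells; bound radioligand measured by scintillation counting 72 hours after chemical dosing. Loss of signal versus DMSO baseline indicates binding; primary screen single-concentration in duplicate at 25 uM, actives followed in concentration series.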

[6] = target: Estrogen receptor (Homo sapiens) (UniProt P03372); assay: NVS_NR_hER: NovaScreen (NVS) Nuclear Receptor Binding Assay for human Estrogen Receptor (ER) (AID 2283348)
How it was run: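 Radiodetection of ligand displacement in a lysate-based, cell-free format using MCF7 extracts, read at 18 hours. Duplicate 25 uM primary testing, then concentration series for actives.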

[7] = target: bovine Estrogen Receptor (ER), ESR1 (gene 407238) (UniProt P49884); assay: NVS_NR_bER: NovaScreen (NVS) Nuclear Receptor Binding Assay for bovine Estrogen Receptor (ER) (AID 2283345);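 also: actives lower the bound radioligand count which means they displace the ER ligand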
Chain of bovine Estrogen Receptor (ER), ESR1 (gene 407238) (P49884 whole entry, looked up): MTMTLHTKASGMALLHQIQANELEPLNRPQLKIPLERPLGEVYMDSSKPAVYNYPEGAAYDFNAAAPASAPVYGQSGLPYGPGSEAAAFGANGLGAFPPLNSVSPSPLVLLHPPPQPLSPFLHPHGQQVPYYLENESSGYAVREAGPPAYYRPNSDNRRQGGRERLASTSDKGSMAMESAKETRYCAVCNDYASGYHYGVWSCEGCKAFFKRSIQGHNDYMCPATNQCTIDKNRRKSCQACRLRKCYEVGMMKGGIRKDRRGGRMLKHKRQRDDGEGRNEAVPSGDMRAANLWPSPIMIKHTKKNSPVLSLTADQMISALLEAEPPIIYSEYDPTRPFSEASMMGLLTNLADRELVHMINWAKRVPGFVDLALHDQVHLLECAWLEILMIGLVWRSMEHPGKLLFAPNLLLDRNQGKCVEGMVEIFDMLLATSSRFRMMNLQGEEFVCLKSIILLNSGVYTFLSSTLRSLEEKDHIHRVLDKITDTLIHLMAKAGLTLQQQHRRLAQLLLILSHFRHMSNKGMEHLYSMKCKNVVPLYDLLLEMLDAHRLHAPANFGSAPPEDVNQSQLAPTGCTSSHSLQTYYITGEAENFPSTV
How it was run: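 Bovine uterine membranes; tritiated or iodinated radioligand; competitive displacement; 18 h; scintillation read; DMSO negative control; 25 uM duplicates, then concentration series for actives.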

## CCCCC(=O)O
[1]
  outcome: inactive
[2]
  outcome: inactive

## Nc1ccnc(=O)[nH]1
[3]
  outcome: inactive

## C/C=C/C=C/CCCCCCCO
[1]
  outcome: inactive
[2]
  outcome: inactive

## N#Cc1ccc(C(c2ccc(C#N)cc2)n2cncn2)cc1
[4]
  AC50: 6.92 µM (active)
[5]
  AC50: 7.43 µM (active)
[6]
  outcome: inactive
[2]
  outcome: inactive

## COC(=O)[C@H](Cc1ccccc1)NC(=O)[C@@H](N)CC(=O)O (H-Asp-Phe-OMe)
[1]
  outcome: inactive
[2]
  outcome: inactive

## CC(=O)OC1CCCCC1C(C)(C)C (stereo not given)
[1]
  outcome: inactive
[2]
  outcome: inactive

## COC(OC)(C(=O)c1ccccc1)c1ccccc1
[4]
  AC50: 25 µM (active)
[7]
  outcome: inactive
[6]
  AC50: 25 µM (active)
  outcome: inactive

## C=CCCCCCCCCC=O
[7]
  outcome: inactive

## CC(=O)OC(C)c1ccccc1 (stereo not given)
[1]
  outcome: inactive
[5]
  outcome: inactive
[2]
  outcome: inactive

## CCCCC(CC)COS(=O)(=O)O (stereo not given)
[1]
  outcome: inactive
[2]
  outcome: inactive

## O=C(Oc1ccccc1)c1ccccc1C(=O)Oc1ccccc1
[4]
  AC50: 30.9 µM (active)

## CC(Cl)COP(=O)(OCC(C)Cl)OCC(C)Cl (stereo not given)
[4]
  AC50: 13.4 µM (active)

## CCOC(=O)c1ccc(C)cc1
[1]
  outcome: inactive
[2]
  outcome: inactive

## CCCCC(C=O)CC (stereo not given)
[1]
  outcome: inactive
[2]
  outcome: inactive

## CN(C)Cc1cc(CN(C)C)c(O)c(CN(C)C)c1
[1]
  outcome: inactive
[6]
  outcome: inactive
[2]
  outcome: inactive

## CCCCCCOC(=O)CCCCC(=O)OCCCCCC
[3]
  outcome: inactive
[2]
  outcome: inactive

## O=c1c(O)c(-c2ccc(O)cc2O)oc2cc(O)cc(O)c12
[4]
  outcome: inactive
[7]
  outcome: inactive
[5]
  AC50: 9.55 µM (active)
[6]
  AC50: 4.3 µM (active)
[2]
  outcome: inactive

## CCOC(=O)c1ccccc1C
[1]
  outcome: inactive
[2]
  outcome: inactive

## CC(C)(C)NC(=O)[C@H]1CC[C@H]2[C@@H]3CC[C@H]4NC(=O)C=C[C@]4(C)[C@H]3CC[C@]12C
[1]
  outcome: inactive
[7]
  outcome: inactive
[5]
  outcome: inactive
[2]
  AC50: 75 µM (active)
